Tests used:
Settings in all cases: concentration: 1 μM,replicates: in singlicate; n = 1
AAK1 = system: AAK1
ABL1-nonphosphorylated = system: ABL1-nonphosphorylated
ABL1-phosphorylated = system: ABL1-phosphorylated
ABL2 = system: ABL2
ACVR1B = system: ACVR1B
ACVR1 = system: ACVR1
ACVR2A = system: ACVR2A
ACVR2B = system: ACVR2B
ACVRL1 = system: ACVRL1
ADCK3 = system: T1, ADCK3
T1 construct: gene CABC1

ADCK4 = system: ADCK4
AKT1 = system: AKT1
AKT2 = system: AKT2
AKT3 = system: AKT3
ALK = system: ALK
AMPK-alpha1 = system: T2, AMPK-alpha1
T2 construct: gene PRKAA1

AMPK-alpha2 = system: T3, AMPK-alpha2
T3 construct: gene PRKAA2

ANKK1 = system: ANKK1
ARK5 = system: T4, ARK5
T4 construct: gene NUAK1

ASK1 = system: T5, ASK1
T5 construct: gene MAP3K5
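Further: KINOMEscan kinase panel screen.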

Structure (SMILES) | %Inh (AAK1) [%] | %Inh (ABL1-nonphosphorylated) [%] | %Inh (ABL1-phosphorylated) [%] | %Inh (ABL2) [%] | %Inh (ACVR1B) [%] | %Inh (ACVR1) [%] | %Inh (ACVR2A) [%] | %Inh (ACVR2B) [%] | %Inh (ACVRL1) [%] | %Inh (ADCK3) [%] | %Inh (ADCK4) [%] | %Inh (AKT1) [%] | %Inh (AKT2) [%] | %Inh (AKT3) [%] | %Inh (ALK) [%] | %Inh (AMPK-alpha1) [%] | %Inh (AMPK-alpha2) [%] | %Inh (ANKK1) [%] | %Inh (ARK5) [%] | %Inh (ASK1) [%]
C[C@@H](Oc1cc(-n2cnc3cc(-c4ccncc4)ccc32)sc1C(N)=O)c1ccccc1Cl [GSK479719] | 61 | 0 | 25 | 22 | 0 | 10 | 0 | 0 | 0 | 12 | 9 | 0 | 6 | 0 | 31 | 5 | 17 | 0 | 75 | 4
O=C(Nc1cccc(C(F)(F)F)c1)c1cccc(Oc2ccc3nccn3n2)c1 | 0 | 98.5 | 17 | 76 | 0 | 0 | 24 | 8 | 0 | 14 | 0 | 0 | 17 | 1 | 0 | 8 | 84 | 0 | 0 | 5
Cn1ccc2ncnc(Oc3ccc(NC(=O)Nc4cc(C(C)(C)C)on4)c(Cl)c3)c21 | 18 | 94.8 | 51 | 46 | 15 | 0 | 12 | 12 | 0 | 0 | 19 | 18 | 0 | 0 | 38 | 0 | 21 | 10 | 4 | 11
CCn1c(-c2nonc2N)nc2cncc(CNC3CCNCC3)c21.Cl [SB-747651] | 39 | 5 | 5 | 13 | 0 | 8 | 0 | 0 | 0 | 1 | 11 | 72 | 51 | 66 | 63 | 6 | 0 | 22 | 9 | 9
CC(C)c1nc(-c2cccc(NS(=O)(=O)c3ccccc3)c2)c(-c2ccnc(Nc3ccc4c(c3)CN(C)CC4)n2)s1 [GSK1649598] | 25 | 99.8 | 97.3 | 98.7 | 93.5 | 99 | 24 | 94.5 | 80 | 100 | 97.4 | 0 | 4 | 0 | 0 | 82 | 94.5 | 42 | 6 | 0
CCCC(=O)Nc1n[nH]c2ncccc12 [SB-601436] | 0 | 24 | 0 | 0 | 0 | 5 | 0 | 0 | 0 | 0 | 0 | 0 | 0 | 2 | 0 | 0 | 0 | 13 | 0 | 0
Cc1ccc(CC(=O)N2CCc3cc(-c4cn(C)c5ncnc(N)c45)ccc32)cc1 [GSK2634758] | 33 | 42 | 5 | 24 | 20 | 0 | 0 | 0 | 0 | 6 | 9 | 0 | 1 | 30 | 0 | 0 | 29 | 23 | 37 | 3
COC(=O)c1cccc(NC(=O)NC2CCN(c3ccnc(NCc4ccc(F)cc4)n3)CC2)c1 [GSK1379860] | 0 | 0 | 0 | 14 | 0 | 0 | 0 | 23 | 0 | 5 | 18 | 0 | 0 | 0 | 30 | 0 | 0 | 0 | 10 | 0
CS(=O)c1ccc(-c2coc3ccc(-c4n[nH]c(=O)o4)cc23)cc1 (stereo not shown) | 21 | 35 | 3 | 0 | 14 | 0 | 8 | 19 | 0 | 0 | 12 | 0 | 0 | 26 | 13 | 100 | 5 | 36 | 10 | 0
Cn1ccc2ncnc(Oc3ccc(NC(=O)Nc4cccc(C(F)(F)F)c4)c(Cl)c3)c21 | 0 | 88 | 19 | 21 | 1 | 0 | 0 | 47 | 0 | 5 | 6 | 0 | 0 | 0 | 0 | 15 | 0 | 0 | 3 | 5
Cc1nnc(-c2ccc3occ(-c4ccc(S(C)=O)cc4)c3n2)o1 (stereo not shown) | 0 | 43 | 30 | 16 | 0 | 0 | 0 | 0 | 0 | 2 | 0 | 0 | 17 | 0 | 0 | 0 | 0 | 0 | 10 | 0

— article PMC5540273 (PLoS ONE, 2017)
